According to PubChem BioAssay AID1159580 (chemical genetic matrix, 2015):
Values joined by “and” are separate entries in the source; they are usually repeats but may differ in a detail not shown here. Equal entries are not always repeated. In all, about 5,500 compounds went through this assay and about 2,000 (36%) were called active. About 18% were inconclusive and are not listed. No stated cut-off is given here; in the data, active means normalized growth mostly below about 0.91 (no sharp cut-off); inconclusive means no clear call, values can overlap the other calls; inactive means mostly above about 0.92. The list shows a part of the results.

Assay: chemical genetic growth profiling, strain panel (AID 1159580);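 further: tested at 20 µM; growth read once vehicle control cultures reached saturation at 30 °C; 1 = growth at the plate median or of vehicle wells; lower values mean less growth of the strain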
Details: S. cerevisiae deletion strains, growth OD

Measured: normalized growth

O=C(O)C1CCCNC1 (stereo not given)
inactive: locus YAL013W, strain DEP1, active compounds read low 1 | locus YAL021C, strain ccr4, active compounds read low 1.01 | locus YAL026C, strain drs2, active compounds read low 1.02 | locus YAL030W, strain snc1, active compounds read low 1.02 | locus YAL040C, strain CLN3, active compounds read low 1 | locus YBL061C, strain skt5, active compounds read low 1.02 | locus YBR009C, strain hhf1, active compounds read low 1.01 | locus YBR021W, strain FUR4, active compounds read low 0.999 | locus YBR023C, strain chs3, active compounds read low 1.01 | locus YBR171W, strain sec66, active compounds read low 1.03 | locus YBR229C, strain ROT2, active compounds read low 1.01 | locus YBR231C, strain swc5, active compounds read low 1.01 | locus YBR279W, strain paf1, active compounds read low 1.01 | locus YCL011C, strain gbp2, active compounds read low 1.01 | locus YCL016C, strain dcc1, active compounds read low 1.01 | locus YCL029C, strain bik1, active compounds read low 1.04 | locus YCL061C, strain MRC1 (second series), active compounds read low 1 | locus YCL061C, strain MRC1, active compounds read low 1.02 | locus YCL069W, strain vba3, active compounds read low 1.02 | locus YCR088W, strain abp1, active compounds read low 1.02 | locus YDL005C, strain med2, active compounds read low 1.02 | locus YDL035C, strain GPR1, active compounds read low 1.01 | locus YDL040C, strain nat1, active compounds read low 1.02 | locus YDL074C, strain BRE1, active compounds read low 1.03 | locus YDL101C, strain DUN1, active compounds read low 1.01 | locus YDL134C, strain PPH21, active compounds read low 1.01 | locus YDL185W, strain tfp1, active compounds read low 1.01 | locus YDL192W, strain arf1, active compounds read low 1.03 | locus YDR001C, strain nth1, active compounds read low 1.02 | locus YDR069C, strain doa4, active compounds read low 1.02 | locus YDR101C, strain arx1, active compounds read low 1.02 | locus YDR137W, strain rgp1, active compounds read low 1.02 | locus YDR150W, strain NUM1, active compounds read low 1.01 | locus YDR159W, strain sac3, active compounds read low 1.02 | locus YDR162C, strain NBP2, active compounds read low 1.01 | locus YDR195W, strain ref2 0.991 | locus YDR297W, strain sur2, active compounds read low 1.02 | locus YDR318W, strain mcm21, active compounds read low 1.03 | locus YDR334W, strain swr1, active compounds read low 1.02 | locus YDR335W, strain msn5, active compounds read low 1.02 | locus YDR388W, active compounds read low 1.02 | locus YDR392W, strain spt3, active compounds read low 1.03 | locus YDR502C, strain sam2, active compounds read low 1.01 | locus YEL003W, strain gim4, active compounds read low 1.03 | locus YEL037C, strain rad23, active compounds read low 1.02 | locus YEL061C, strain CIN8 (second series), active compounds read low 1.02 | locus YEL061C, strain CIN8, active compounds read low 1.01 | locus YER002W, strain NOP16, active compounds read low 1.02 | locus YER015W, strain faa2, active compounds read low 1.02 | locus YER016W, strain bim1, active compounds read low 1.01 | locus YER110C, active compounds read low 1.02 | locus YER111C, strain swi4, active compounds read low 1.02 | locus YER155C, strain BEM2 (second series), active compounds read low 1.02 | locus YER155C, strain BEM2, active compounds read low 1 | locus YER167W, strain BCK2, active compounds read low 1.02 | locus YFR010W, strain ubp6, active compounds read low 1.02 | locus YGL078C, strain dbp3, active compounds read low 1.02 | locus YGL086W, strain mad1, active compounds read low 0.999 | locus YGL167C, strain pmr1, active compounds read low 1.01 | locus YGL173C, strain kem1, active compounds read low 1.02 | locus YGL227W, strain vid30, active compounds read low 1.02 | locus YGL240W, strain doc1, active compounds read low 1.02 | locus YGL248W, strain PDE1, active compounds read low 1.01 | locus YGL253W, strain hxk2, active compounds read low 1.02 | locus YGR078C, strain PAC10, active compounds read low 1.02 and 1.01 | locus YGR135W, strain pre9, active compounds read low 1.03 | locus YGR229C, strain SMI1, active compounds read low 0.999 | locus YGR252W, strain gcn5, active compounds read low 1.01 | locus YHR013C, strain ard1, active compounds read low 1.04 | locus YHR027C, strain rpn1, active compounds read low 1.01 | locus YHR030C, strain SLT2, active compounds read low 1 and 0.996 | locus YHR079C, strain IRE1 (second series), active compounds read low 1.02 | locus YHR079C, strain IRE1, active compounds read low 1.01 | locus YHR094C, strain hxt1, active compounds read low 1.02 | locus YHR129C, strain ARP1, active compounds read low 1.01 | locus YHR142W, strain chs7, active compounds read low 1.01 | locus YHR200W, strain rpn10, active compounds read low 1.01 | locus YIL066C, strain RNR3, active compounds read low 1.01 | locus YIL073C, strain SPO22, active compounds read low 1.1 | locus YIL125W, strain kgd1, active compounds read low 1.02 | locus YIR030C, strain dcg1, active compounds read low 1.03 | locus YJL092W, strain hpr5, active compounds read low 1.02 | locus YJL095W, strain BCK1 (second series), active compounds read low 1.02 | locus YJL095W, strain BCK1, active compounds read low 1.04 and 1 | locus YJL115W, strain asf1, active compounds read low 1.01 | locus YJL129C, strain trk1, active compounds read low 1.04 | locus YJL134W, strain LCB3, active compounds read low 1.01 | locus YJL154C, strain vps35, active compounds read low 1.03 | locus YJL164C, strain tpk1, active compounds read low 1.01 | locus YJL166W, strain qcr8, active compounds read low 1.01 | locus YJL168C, strain set2, active compounds read low 1.02 | locus YJL187C, strain SWE1 (second series), active compounds read low 1.02 | locus YJL187C, strain SWE1, active compounds read low 1.01 | locus YJR043C, strain POL32, active compounds read low 1.01 | locus YJR066W, strain TOR1, active compounds read low 0.923
